According to PubChem BioAssay AID602156 (GNF / Scripps Winzeler lab, 2011):
Out of some 5,700 compounds screened, about 280 (4.9%) were called active. The rule behind the calls is not given here. These entries were drawn from the full list.

Experiment: exo-erythrocytic parasite development inhibition – imaging, Malaria Box, P. yoelii, HepG2-A16-CD81EGFP, dose response (AID 602156)
Settings: P. yoelii liver stage in HepG2-A16-CD81EGFP

outcome, inactive:
CC(C)CC(NC(=O)C(=Cc1ccco1)NC(=O)c1ccccc1)C(=O)OCc1ccccc1 (stereo not given)
O=C(CSc1nc2ccccc2[nH]1)Nc1ccc2c(c1)OCO2
CC(C)(C)C1=NN(CC(=O)Nc2ccc3c(c2)OCO3)C(=O)c2cc3ccccc3n2C1
c1ccc2c(NC3CCCC3)nc(Nc3ccc4c(c3)OCO4)nc2c1
Clc1cccc(CSc2nc(Nc3ccc4c(c3)OCO4)c3ccccc3n2)c1
CC(C)CN1CCC(O)(c2ccc3oc(C(=O)Nc4ccc5c(c4)OCO5)cc3c2)CC1
O=C(Nc1ccc2c(c1)OCO2)c1cc2cc(C3(O)CCN(CCCc4ccccc4)CC3)ccc2o1
CCCc1ccc(OCCNC(=O)CCNC(=O)Nc2cccc(Cl)c2)cc1
CC(C)CNC(=O)c1ccc(OC2CCN(CC3CCCCC3)CC2)c(Cl)c1
CC(C)CN(CC(=O)Nc1cc(C(C)(C)C)nn1-c1ccccc1)C(=O)c1cc(Cl)cc(Cl)c1
O=C(Nc1ccc(-n2cnnn2)cc1)C1CCN(Cc2ccc(OC(F)F)cc2)CC1
CCC(C)OC(=O)C1=C(C)NC2=C(C(=O)CC(c3ccc(Cl)cc3)C2)C1c1ccccc1F (stereo not given)
N#Cc1cc(Oc2ccc(-c3cnc4ccccc4n3)cc2)nc2ccccc12
COc1ccc(C2C(C(=O)Nc3cccc(OC)c3)c3ccccc3C(=O)N2C2CCCCC2)cc1 (stereo not given)
CC[n+]1c(C=CC=C2N(C)c3ccccc3C2(C)C)n(-c2ccccc2)c2ccccc21
COc1ccc(NC(=O)NCc2cccn2Cc2ccc(F)cc2)cc1OC
Cn1nc(C(=O)N2CCCCCC2)c2c1CCC(NCC(C)(C)N1CCOCC1)C2 (stereo not given)
C=C(Cl)CSc1nnc(CCNC(=O)c2ccc(C)cc2)n1-c1ccc(F)cc1
CCCc1nc2ccc(NC(=O)NCC)cc2c(=O)n1Cc1ccc(-c2ccccc2)cc1
CCc1nc2ccc(NC(=O)c3ccncc3)cc2c(=O)n1Cc1cccc(OC)c1
COc1cc(OC)cc(C(=O)N(CCCC(C)Nc2cc(OC)cc3cccnc23)Cc2ccc(Cl)cc2)c1 (stereo not given)
COc1cc(C(=O)C=CNc2ccc(N(C)C)cc2)cc(OC)c1OC
CCC(Cc1cnc2nc(N)nc(N)c2n1)c1ccc(C(=O)N[C@@H](CCC(=O)O)C(=O)O)cc1 (stereo not given in full)
CCCCCCc1cc2cc(-c3nc4ccccc4[nH]3)c(=Nc3ccccc3C)oc2cc1O
CC(C)(C)c1nn(-c2ccc(Cl)cc2)c2[nH]c(=O)c(CNCc3ccccc3)cc12
c1ccc2c(NCCNc3c4ccccc4nc4ccccc34)c3ccccc3nc2c1
COc1ccccc1N1CCN(Cc2cc(C(C)C)c(C)cc2O)CC1
N#CN=C(N)c1sc(Nc2ccccc2)nc1N
CC1[C@H]2NC[C@H](C)C[C@]2(O)O[C@@H]2C[C@H]3[C@@H]4CC[C@H]5C[C@@H](N)CC[C@]5(C)C4CC[C@]3(C)[C@@H]12 (stereo not given in full)
O=C(Nc1ccc(Cl)c(Cl)c1)Nc1ccc(Cl)c(Cl)c1
N=c1c2c(n(Cc3ccc(Cl)c(Cl)c3)c3c1CCC3)CCCC2
COc1ccc(C2CC(=O)C3=C(C2)NC(C)=C(C(=O)OC2CCCC2)C3c2ccccc2)cc1 (stereo not given)
COCCSc1nc2sc3c(c2c(=O)n1-c1ccc(OC)cc1)CCN(C)C3
Cc1ccc2nc3c(c(Nc4ccc(N(C)C)cc4)c2c1)CCC3
Cc1ccc(-c2nc3cc(NC(=O)c4ccc([N+](=O)[O-])o4)ccc3o2)cc1Br
Nc1cc(C(=O)Nc2cccc(C3=NCCN3)c2)ccc1C(=O)Nc1cccc(C2=NCCN2)c1
CCCCCC1CCCc2c1[nH]c1cc(Cl)ccc1c2=O (stereo not given)
O=C(NCc1ccccc1)c1cnc(NCCCN2CCCC2)nc1NCCc1ccccc1
CC(C)c1ccc(C=CC(=O)NCc2ccco2)cc1
CCc1c(C)nc(SCC(=O)NNC(C)=O)[nH]c1=O
FC(F)(F)c1cccc(-c2nc3c(s2)CN(C2CCCC2)CC3)c1
Cc1c(/C=C2\SC(=Nc3ccccc3F)N(C3CCCCC3)C2=O)c2ccccc2n1CC(N)=O
Clc1ccc(-c2nc3ncc(Cl)cc3[nH]2)cc1
COc1cccc(-c2ccc(O)c(CN3CCC(C)CC3)c2)n1
Clc1ccc(Nc2nc(NCc3ccco3)c3ccccc3n2)cc1
CCOC(=O)c1sc(NC(=O)CSc2nnc(CNC(=O)COc3ccc(Cl)cc3)n2C)c(C(=O)OCC)c1C
COc1ccc(N=C(C)C2=C(O)c3ccccc3C2=O)c(OC)c1
CN(C)c1ccc(/C=C/C=C/c2cc[n+](C)cc2)cc1
CCCCCCCCCCOC(=O)Cn1c(C)[n+](C)c2ccccc21
COCCn1nnnc1C(c1cc2cc3c(cc2[nH]c1=O)OCCO3)N1CCC(O)CC1 (stereo not given)
COc1cc2nc(NCc3ccccn3)n3nc(-c4ccccc4)nc3c2cc1OC
CCN1C(=S)NC2c3cc(C)ccc3OC13CCCC23 (stereo not given)
Cc1ccc(NC(=O)CCCCC(=O)Nc2ccc(C)c(Br)c2)cc1Br
C#CC(C)(C)NC(=O)c1ccc(-c2ccc(CC)cc2)cc1
CCC(c1nc2ccccc2c(=O)n1-c1cccc(C)c1)N(Cc1ccccc1)C(=O)Nc1c(C(C)C)cccc1C(C)C (stereo not given)
CCC(c1nc2ccccc2c(=O)n1-c1cccc(C)c1)N(CCc1ccccc1)C(=O)Nc1c(C(C)C)cccc1C(C)C (stereo not given)
COCCNC(=O)c1ccc(OC2CCN(CC(c3ccccc3)c3ccccc3)CC2)c(OC)c1
CCCNC(=O)c1ccc(OC2CCN(CC(c3ccccc3)c3ccccc3)CC2)c(OC)c1
COc1ccc(SC2CCN(C3CCOCC3)CC2)cc1
CCCCC(CC)C(=O)N(C)CCCNc1ccnc2cc(Cl)ccc12 (stereo not given)
O=C(NCC1CCCO1)c1cnc(NCCCn2ccnc2)nc1NCCc1ccccc1 (stereo not given)
Cc1cc(C)nc(N=C(N)Nc2ccccc2O)n1
Oc1ccc(-c2nc3ccccc3s2)cc1CN1CCCCC1
O=C1CSC(=S)N1c1cccc(Cl)c1
CC[C@@H]1CCC[C@H](C)CC[C@@H](O[C@@H]2O[C@@H](C)[C@@H](O)[C@@H](N)[C@H]2O)[C@H](CC)CCCNC1=O
CN(CCCNc1nc2ccccc2c2nc(-c3cccnc3)nn12)Cc1ccccc1
O=C(Cc1ccccc1)NCc1ccc(Nc2c(-c3cccnc3)nc3ccccn23)cc1
CCCCCCCSc1c(O)c2ccc(Cl)cc2[nH]c1=O
COc1ccc(Nc2ncnc3[nH]c(-c4cccc([N+](=O)[O-])c4)cc23)cc1
C1CCC(CN2CCc3nc(N4CCCCC4)sc3C2)CC1
CC(=O)N(C1=C(N(C)C)C(=O)c2ccccc2C1=O)c1cccc(O)c1
Oc1ccc(Br)cc1C=NNc1nc2ccccc2[nH]1
CCCOC(=O)C1=C(C)NC2=C(C(=O)CC(c3ccc(OC)c(OC)c3)C2)C1c1ccccc1C (stereo not given)
CN(C=Cc1sc2ccc3ccccc3c2[n+]1C)c1ccccc1
Oc1ccc(-c2cncnc2)cc1CNC1CCN(Cc2ccccc2)CC1
CC(C)CN(CC(=O)N1CCC(Nc2nsc3ccccc23)C1)S(C)(=O)=O (stereo not given)
COc1ccc2[nH]c(-c3ccccc3)cc(=O)c2c1
COc1ccc(Nc2nc(Nc3ccc(OC)cc3)c3ccccc3n2)cc1
CC(=O)Nc1ccc(C2NC(=O)NC3=Nc4ccccc4SC(c4ccccc4)=C32)cc1 (stereo not given)
Cc1cccc(CSc2nnc(C(Cc3ccccc3)NC(=O)C3CCCCC3)n2-c2ccc(Cl)cc2Cl)c1 (stereo not given)
Cc1cc(Nc2ccc(C)c(F)c2)n2nc(C)nc2n1
CCN1CCN(c2nc3ccccn3c(=O)c2C=C2SC(=S)N(C(C)C)C2=O)CC1
CCOc1ccccc1C=NNc1nc(Nc2ccccc2)nc(Nc2ccccc2)n1
Cc1cc(C)nc(NNc2c([N+](=O)[O-])cccc2[N+](=O)[O-])n1
O=c1c(NCc2ccco2)nc2cc(Cl)ccc2n1CCNc1ncc(C(F)(F)F)cc1Cl
Cn1c(=O)n(C)c2cc(NC(=O)CCl)ccc21
Oc1ccccc1-c1nc2ncccn2c1Nc1cccc(C(F)(F)F)c1
Cc1cc2cc3c(cc2c(C)n1)c1ccccc1n3C
Cc1ccc(N=C2NC(=O)C(=Cc3ccc(N(C)C)cc3)S2)cc1
c1ccc(CN2CCC(NCc3c[nH]c4ccccc34)CC2)cc1
Cc1ccccc1S(=O)Cc1ccc(C(=O)N2CCN(c3ccccn3)CC2)o1 (stereo not given)
CCN1C(=Cc2ccc3cc(C)ccc3[n+]2C)C=Cc2cc(C)ccc21
O=C(NCc1ccccc1)c1cnc(NCCCn2ccnc2)nc1NCCc1ccccc1
N#Cc1ccccc1Cn1nc(-c2cccnc2)oc1=O
Clc1ccc(-c2c[n+](Cc3ccc(Cl)c(Cl)c3)c3n2CCC3)cc1
c1ccc(Cn2c(N=Nc3c(Nc4ccccc4)ccc4ccccc34)nc3ccccc32)cc1
COC(=O)c1c(-c2c(F)cccc2Cl)noc1/C=C/Nc1ccccc1
CCCN(CCC)C(=O)Cn1ccc(=N)c2ccccc21
O=C1N(Cc2cc3ccccc3s2)CC2CN(Cc3ccccc3)CCN12 (stereo not given)
O=C1N(Cc2cc3ccccc3s2)CC2CN(Cc3ccoc3)CCN12 (stereo not given)
